Screening data deposited in PubChem BioAssay by University of Kansas High Throughput Screening Laboratory.
Shown is part of a subset that was picked to be rich in hits.
mHTT CaM bind: mutant huntingtin-calmodulin interaction inhibitors – biochemical, AlphaScreen, primary screen | AID 1671202, 2021 | AlphaScreen His-mHTT/GST-CaM binding, luminescence | inhibition, % at 15 µM | 190,000 compounds, 3.6% hits;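 also: 0% = both proteins with DMSO and 100% = one protein alone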
Target sequence (P42858 whole entry, looked up, stated change not applied): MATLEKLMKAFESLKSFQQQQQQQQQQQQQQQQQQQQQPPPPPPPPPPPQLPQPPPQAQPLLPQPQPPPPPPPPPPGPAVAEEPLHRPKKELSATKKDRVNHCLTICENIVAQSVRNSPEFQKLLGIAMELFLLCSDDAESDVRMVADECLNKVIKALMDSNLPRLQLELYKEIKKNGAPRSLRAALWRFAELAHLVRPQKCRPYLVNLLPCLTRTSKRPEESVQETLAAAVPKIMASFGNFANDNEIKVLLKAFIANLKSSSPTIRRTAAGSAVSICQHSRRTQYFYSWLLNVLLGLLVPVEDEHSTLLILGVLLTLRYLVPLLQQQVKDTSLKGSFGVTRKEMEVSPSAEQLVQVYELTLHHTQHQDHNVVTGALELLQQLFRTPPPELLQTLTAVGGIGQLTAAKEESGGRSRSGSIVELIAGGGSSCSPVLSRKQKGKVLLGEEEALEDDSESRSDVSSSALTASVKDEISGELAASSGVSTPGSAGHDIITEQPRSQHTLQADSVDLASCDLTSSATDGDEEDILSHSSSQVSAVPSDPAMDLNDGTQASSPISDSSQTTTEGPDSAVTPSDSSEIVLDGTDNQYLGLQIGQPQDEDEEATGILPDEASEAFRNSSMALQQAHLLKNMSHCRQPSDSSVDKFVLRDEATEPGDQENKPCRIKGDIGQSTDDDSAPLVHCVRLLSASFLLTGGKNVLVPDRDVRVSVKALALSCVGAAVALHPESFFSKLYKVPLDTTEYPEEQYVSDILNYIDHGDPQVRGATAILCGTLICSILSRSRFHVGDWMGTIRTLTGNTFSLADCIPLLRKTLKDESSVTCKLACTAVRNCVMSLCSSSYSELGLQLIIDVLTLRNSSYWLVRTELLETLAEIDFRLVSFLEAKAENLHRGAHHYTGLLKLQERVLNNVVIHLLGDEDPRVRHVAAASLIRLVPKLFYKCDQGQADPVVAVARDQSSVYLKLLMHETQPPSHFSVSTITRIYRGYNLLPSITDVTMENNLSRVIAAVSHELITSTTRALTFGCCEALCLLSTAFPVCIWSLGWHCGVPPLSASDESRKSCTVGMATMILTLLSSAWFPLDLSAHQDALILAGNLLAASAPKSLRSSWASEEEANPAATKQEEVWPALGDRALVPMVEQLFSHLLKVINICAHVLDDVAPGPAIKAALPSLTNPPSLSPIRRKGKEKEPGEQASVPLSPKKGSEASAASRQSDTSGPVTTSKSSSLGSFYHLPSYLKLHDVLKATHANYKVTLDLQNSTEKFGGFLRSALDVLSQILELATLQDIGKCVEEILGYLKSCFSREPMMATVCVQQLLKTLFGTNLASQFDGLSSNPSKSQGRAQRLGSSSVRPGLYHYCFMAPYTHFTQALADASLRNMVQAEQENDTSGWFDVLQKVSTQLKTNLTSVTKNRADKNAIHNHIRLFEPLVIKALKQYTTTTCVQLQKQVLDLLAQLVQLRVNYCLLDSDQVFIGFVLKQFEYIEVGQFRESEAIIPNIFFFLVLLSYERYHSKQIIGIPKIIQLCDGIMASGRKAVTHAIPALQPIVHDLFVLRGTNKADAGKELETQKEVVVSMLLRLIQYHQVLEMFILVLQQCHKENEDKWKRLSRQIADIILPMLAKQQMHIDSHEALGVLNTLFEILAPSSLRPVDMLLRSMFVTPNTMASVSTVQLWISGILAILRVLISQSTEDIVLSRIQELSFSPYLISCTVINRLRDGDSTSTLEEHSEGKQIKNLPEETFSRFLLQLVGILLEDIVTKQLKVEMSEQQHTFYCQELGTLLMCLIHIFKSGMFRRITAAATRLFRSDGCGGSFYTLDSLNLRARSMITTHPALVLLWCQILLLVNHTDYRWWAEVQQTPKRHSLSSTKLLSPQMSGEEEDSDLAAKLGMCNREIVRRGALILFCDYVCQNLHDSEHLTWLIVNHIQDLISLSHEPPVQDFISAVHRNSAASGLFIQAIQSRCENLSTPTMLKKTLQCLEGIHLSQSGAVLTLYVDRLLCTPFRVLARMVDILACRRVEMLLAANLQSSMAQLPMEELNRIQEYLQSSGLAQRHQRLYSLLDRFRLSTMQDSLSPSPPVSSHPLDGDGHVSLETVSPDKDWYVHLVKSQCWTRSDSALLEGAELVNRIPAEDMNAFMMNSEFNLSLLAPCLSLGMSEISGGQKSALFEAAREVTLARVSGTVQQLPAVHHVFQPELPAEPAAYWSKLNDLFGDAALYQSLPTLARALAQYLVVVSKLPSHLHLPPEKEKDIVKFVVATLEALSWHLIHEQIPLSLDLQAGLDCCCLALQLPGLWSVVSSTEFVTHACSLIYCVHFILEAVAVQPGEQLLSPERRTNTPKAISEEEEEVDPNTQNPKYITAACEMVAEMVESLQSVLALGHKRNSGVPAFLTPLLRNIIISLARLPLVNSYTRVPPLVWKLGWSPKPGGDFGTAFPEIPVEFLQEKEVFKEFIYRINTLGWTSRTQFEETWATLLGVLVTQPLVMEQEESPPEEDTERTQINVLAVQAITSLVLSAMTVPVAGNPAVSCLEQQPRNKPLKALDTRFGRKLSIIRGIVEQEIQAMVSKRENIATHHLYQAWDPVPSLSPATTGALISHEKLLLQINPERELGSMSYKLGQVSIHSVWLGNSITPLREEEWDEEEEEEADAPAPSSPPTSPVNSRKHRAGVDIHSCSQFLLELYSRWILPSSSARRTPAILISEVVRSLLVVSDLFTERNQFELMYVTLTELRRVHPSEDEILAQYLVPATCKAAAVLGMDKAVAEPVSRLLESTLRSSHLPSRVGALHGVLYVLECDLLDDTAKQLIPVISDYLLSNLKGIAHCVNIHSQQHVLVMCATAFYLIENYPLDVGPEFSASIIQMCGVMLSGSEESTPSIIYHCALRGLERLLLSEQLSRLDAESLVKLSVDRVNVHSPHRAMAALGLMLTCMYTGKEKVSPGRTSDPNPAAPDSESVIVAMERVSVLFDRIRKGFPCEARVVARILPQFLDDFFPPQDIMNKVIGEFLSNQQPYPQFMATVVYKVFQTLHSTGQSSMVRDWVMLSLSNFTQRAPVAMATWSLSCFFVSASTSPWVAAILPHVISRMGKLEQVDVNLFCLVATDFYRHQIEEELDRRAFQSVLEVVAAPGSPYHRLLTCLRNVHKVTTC
Pf apPOL block: Pf-apPOL inhibitors, biochemical, fluorescence; Plasmodium falciparum apicoplast DNA polymerase (apPOL); Recombinant Pf-apPOL, molecular beacon fluorescence, 1.5 h; inhibition, % at 10 µM; 210,000 compounds, 0.25% hits
An asterisk follows results filed as active. Rule as the data show it: active = inhibition above about 50%; inactive = the rest.

What do the screens show for `Cc1c(N=Cc2cn(-c3ccccc3)nc2-c2cccnc2)c(=O)n(-c2ccccc2)n1C`?
mHTT CaM bind: 31.0; Pf apPOL block: -8.1

How did CCOc1ccc(-c2n[nH]c(C)c2-c2ccc(F)cc2)c(O)c1 do in these assays?
mHTT CaM bind: 24.0; Pf apPOL block: 0.8

How did Clc1cccc(-c2nnc3cccc(Cl)n23)c1Cl do in these assays?
mHTT CaM bind: 6.0; Pf apPOL block: -0.6

Results for Cc1cc([N+](=O)[O-])ccc1NCc1c(F)cccc1F ?
mHTT CaM bind: -0.9; Pf apPOL block: -2.1

What do the screens show for `COC(=O)C(C)Oc1ccc2oc(=O)cc(-c3cc4cccc(OC)c4o3)c2c1` (stereo not drawn)?
mHTT CaM bind: 7.8; Pf apPOL block: -8.2

Results for O=C(CCc1nnc(-c2ccc(F)cc2)[nH]c1=O)N1CCCCC1 ?
mHTT CaM bind: 0.9; Pf apPOL block: 1.1

What do the screens show for `Cc1cccc(CN2CCC(O)CC2)c1`?
mHTT CaM bind: -2.7; Pf apPOL block: 3.0

Results for COCCn1c(C(=O)N2CCOCC2)cc2sc(C)cc21 ?
mHTT CaM bind: 16.6; Pf apPOL block: 2.9

What do the screens show for `Cc1ccc(C2=NC3(CCN(C)CC3)NC(c3ccccc3O)C2)cc1` (stereo not drawn)?
mHTT CaM bind: 13.1; Pf apPOL block: -0.9

How did CC1CCN(C(=O)CSc2cn(Cc3ccccc3Cl)c3ccccc23)CC1 do in these assays?
mHTT CaM bind: 58.0*; Pf apPOL block: -5.4

Results for O=C(Cn1ccc2ccccc21)N1CCN(c2ccc(-c3ccccn3)nn2)CC1 ?
mHTT CaM bind: 44.6; Pf apPOL block: 0.5

What do the screens show for `Cc1ccc(C2=NN(C(=O)CN(C)C(=O)NC(C)C)C(c3ccccc3)C2)cc1C` (stereo not drawn)?
mHTT CaM bind: 51.5*; Pf apPOL block: -0.2

How did O=C(Nc1nnc2ccccn12)C1CCCO1 (stereo not drawn) do in these assays?
mHTT CaM bind: 8.2; Pf apPOL block: 1.0

What do the screens show for `CCc1cccc(N2C=C(C#N)S(=O)(=O)c3ccc(C)cc32)c1`?
mHTT CaM bind: -4.2; Pf apPOL block: 0.8

What do the screens show for `CN1C(=O)/C(=C2\SC(=S)N(CCS(=O)(=O)O)C2=O)c2ccccc21`?
mHTT CaM bind: 8.5

Results for CC(C)(C)N=C1Nc2ccccc2NC12CCCN(C(=O)Nc1ccc3c(c1)OCCO3)C2 (stereo not drawn) ?
mHTT CaM bind: 93.8*; Pf apPOL block: 1.2

Results for COCCNC(=O)C1CCN(Cc2cc3ccccc3n2Cc2cccc(Cl)c2)CC1 ?
mHTT CaM bind: 91.3*; Pf apPOL block: 0.5

What do the screens show for `CCN1CCN(c2ncc3c(n2)CCN(Cc2ccc(F)cc2F)C3)CC1`?
mHTT CaM bind: 12.6; Pf apPOL block: 2.7

What do the screens show for `CCC(C)NC(=O)C1(C)CCC(=O)N1Cc1cccs1` (stereo not drawn)?
mHTT CaM bind: -4.0; Pf apPOL block: -2.6

What do the screens show for `CCCSc1nnc2c(n1)[nH]c1c(C)cccc12`?
mHTT CaM bind: 9.0; Pf apPOL block: -3.5

How did CCN1CCCn2nc(C3CCN(C(=O)c4ccc(NC(C)=O)cc4)CC3)cc2C1=O do in these assays?
mHTT CaM bind: -5.9; Pf apPOL block: -0.8

What do the screens show for `CCCC1(C)N=C(c2ccc3c(c2)OCO3)CC(c2ccccc2O)N1` (stereo not drawn)?
mHTT CaM bind: 84.0*; Pf apPOL block: -8.4

Results for CC1=NN(c2cccc(F)c2)C(=O)/C1=C/c1ccc(N(C)C)cc1 ?
mHTT CaM bind: 10.0; Pf apPOL block: -10.5

Results for CN1C(=O)S/C(=C\c2ccccc2OCc2ccc(Cl)cc2)C1=O ?
mHTT CaM bind: -2.0; Pf apPOL block: -3.7

What do the screens show for `Cc1ccc(-c2c(C#N)c(SCC(=O)c3ccc(O)c(O)c3)nc3c2CCCC3)o1`?
mHTT CaM bind: 69.0*; Pf apPOL block: -1.1

How did Cc1sc2ccn(C)c(=O)c2c1C(=O)N(C)Cc1ccccc1 do in these assays?
mHTT CaM bind: 15.0; Pf apPOL block: -4.8

What do the screens show for `O=C1[C@H](Cc2ccccc2)NC/C=C\C[C@H](c2ccc(Cl)cc2)N1Cc1ccc(Cl)cc1`?
mHTT CaM bind: 98.7*; Pf apPOL block: -5.9

What do the screens show for `CC(C)(C)C1CCc2onc(C(=O)Nc3cc(Cl)ccc3O)c2C1` (stereo not drawn)?
mHTT CaM bind: 61.4*; Pf apPOL block: -5.2

Results for COc1ncnc2c1C(c1cccc([N+](=O)[O-])c1)c1c(OC)ncnc1O2 ?
mHTT CaM bind: 7.0; Pf apPOL block: -6.5

What do the screens show for `O=C1CC(c2ccco2)CC2=C1C(c1ccccc1)C1=C(N2)c2ccccc2C1=O` (stereo not drawn)?
mHTT CaM bind: 28.0; Pf apPOL block: -7.0

Results for COC(=O)c1cnc2nc(C)ccc2c1Nc1ccc(F)c(Cl)c1 ?
mHTT CaM bind: -0.3; Pf apPOL block: -5.0

What do the screens show for `COc1ccc(C2=CC(c3cccc(Br)c3)n3nc(CCCO)nc3N2)cc1OC` (stereo not drawn)?
mHTT CaM bind: 53.0*; Pf apPOL block: -5.5

Results for CC1=C(C(=O)Nc2ccc(F)c(F)c2)C(c2ccc([N+](=O)[O-])cc2)NC(=O)N1 (stereo not drawn) ?
mHTT CaM bind: 3.9; Pf apPOL block: -6.3

Results for CN(C)c1cccc(OCc2noc(-c3cccc(Cl)c3)n2)c1 ?
mHTT CaM bind: 61.7*; Pf apPOL block: -21.2

How did O[C@@H]1CN(CC2CCCCC2)[C@@H](c2ccccc2)C[C@H]1n1cc(C2CC2)nn1 do in these assays?
mHTT CaM bind: 4.8; Pf apPOL block: -3.7

What do the screens show for `O=C(CSc1cn(Cc2ccc(Cl)cc2)c2ccccc12)N1CCCCC1`?
mHTT CaM bind: 31.0; Pf apPOL block: -3.0

Results for CC1=C(C(=O)Nc2ccccc2)C(c2ccccc2)n2c(s/c(=C\c3ccco3)c2=O)=N1 (stereo not drawn) ?
mHTT CaM bind: 9.0; Pf apPOL block: 0.3

Results for c1ccc(-n2cnnc2C2CCCN(Cc3ccccn3)C2)cc1 (stereo not drawn) ?
mHTT CaM bind: 87.1*; Pf apPOL block: -28.4

Results for Cc1ccc(C2CC(C(F)(F)F)n3nc(C(=O)N4CCCC4)cc3N2)cc1 (stereo not drawn) ?
mHTT CaM bind: 32.0; Pf apPOL block: -5.2

What do the screens show for `COc1ccc(NC(=O)N2CCCC2c2ccccc2Cl)c(OC)c1` (stereo not drawn)?
mHTT CaM bind: 2.2; Pf apPOL block: -5.4

How did COCOCCn1cc(CN2CCS(=O)(=O)N(Cc3ccc(-c4ccc(Cl)nc4)cc3)C(CC(C)C)C2=O)nn1 (stereo not drawn) do in these assays?
mHTT CaM bind: 25.8; Pf apPOL block: -26.8

How did CC(C)CNC(=O)c1ccc(Cl)cc1Cl do in these assays?
mHTT CaM bind: -18.1; Pf apPOL block: -0.9

How did COc1cc(OC)c(-c2nc(-c3ccsc3)c(-c3ccccc3)[nH]2)cc1OC do in these assays?
mHTT CaM bind: 68.0*; Pf apPOL block: -0.7

What do the screens show for `COc1ccccc1C(=O)N1CCc2c(c(C(=O)NCc3ccc(Cl)cc3)nn2C)C1`?
mHTT CaM bind: 80.0*; Pf apPOL block: 4.1

What do the screens show for `N#CC1=C(N)Oc2n[nH]c(-c3ccccc3)c2C12c1ccccc1-c1ccccc12`?
mHTT CaM bind: 90.0*; Pf apPOL block: -1.6

What do the screens show for `CC1=NN(c2ccccc2)C(=O)/C1=C/N1CCCCC1`?
mHTT CaM bind: 2.0; Pf apPOL block: -1.5

Results for Cc1ccc(C2=NNC(C(O)C(O)C(O)C(C)O)S2)cc1 (stereo not drawn) ?
mHTT CaM bind: -2.1

What do the screens show for `CN1CCc2cc(C(CNC(=O)c3ccccc3Br)N3CCOCC3)ccc21` (stereo not drawn)?
mHTT CaM bind: 38.3; Pf apPOL block: -24.3

Results for Cc1cccn2c(=O)c3cc(C(=O)NCc4ccco4)c(=N)n(CC4CCCO4)c3nc12 (stereo not drawn) ?
mHTT CaM bind: 4.0; Pf apPOL block: -11.0

Results for Cc1nc(Nc2ccccn2)sc1C(=O)N1CCN(c2ccccc2F)CC1 ?
mHTT CaM bind: 59.2*; Pf apPOL block: -7.7

How did CN1C(=O)C2CCCCN2c2ccc(C(=O)N3CCC(Cc4ccccc4)CC3)cc21 (stereo not drawn) do in these assays?
mHTT CaM bind: 87.4*; Pf apPOL block: 2.2

How did O=C1NC(=Nc2ccccc2)S/C1=C/c1cc(Br)cc(Cl)c1O do in these assays?
mHTT CaM bind: 96.0*; Pf apPOL block: -3.0

How did Cc1nc(C(F)(F)F)c(C(=O)NNc2ncc(Cl)cc2C(F)(F)F)s1 do in these assays?
Pf apPOL block: 0.3

How did C=CCc1ccc(OCC(O)CN2CCN(c3ccccc3)CC2)c(OC)c1 (stereo not drawn) do in these assays?
mHTT CaM bind: 40.0; Pf apPOL block: 0.3
